# High-throughput results (PubChem BioAssay)
# Tau FP inhib = qHTS for Inhibitors of Tau Fibril Formation, Fluorescence Polarization; Microtubule-associated protein tau (Homo sapiens), P10636; K18 P301L tau heparin fibrillization, Alexa594 FP, 6 h; Potency, µM (series often up to 57.7 µM), inactives show at the highest dose activity, negative = inhibition, usual class: inhibitors; 280,000 tested, 0.39% active; AID 1468, 2008; also: nearly all actives have a fitted effect of over 55% in size
# Target sequence (P10636 561-689 P618L limits assumed): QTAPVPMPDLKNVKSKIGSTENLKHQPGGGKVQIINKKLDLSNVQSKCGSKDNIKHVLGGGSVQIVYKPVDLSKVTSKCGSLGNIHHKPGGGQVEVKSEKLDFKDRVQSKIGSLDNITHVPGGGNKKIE
#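 FP of Alexa 594-tau after heparin (20 uM) induction. Substrate: human K18 P301L, 15 uM unlabeled, 0.24 uM labeled. Buffer 100 mM sodium acetate pH 7. 6 hr, 37 C.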
# Tau fibril ThT = qHTS for Inhibitors of Tau Fibril Formation, Thioflavin T Binding | Potency, µM (highest dose often 57.4 µM), for inactives: top-dose activity, negative = inhibition, actives largely listed as inhibitors | Microtubule-associated protein tau (Homo sapiens), P10636 | 270,000 tested, 2.1% active | recombinant tau K18 P301L, heparin-induced fibrillization, ThT fluorescence | AID 1460, 2008; also: nearly all actives have a fitted effect of over 55% in size
#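 Recombinant human tau K18 fragment […] carrying P301L, 15 uM unlabeled plus 0.24 uM Alexa 594-labeled, was fibrillized with 20 uM heparin in 100 mM sodium acetate pH 7 for 6 hr at 37 C; 30 uM ThT fluorescence read after 1 hr.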
# TR SRC2 fluor cs = Total Fluorescence Counterscreen for Inhibitors of the Interaction of Thyroid Hormone Receptor and Steroid Receptor Coregulator 2 | TRb/SRC2 Texas Red total fluorescence interference | AID 1479, 2009 | 280,000 tested, 0.29% active | Potency, µM (series often up to 106 µM), for inactives: at the highest dose fluorescence change, negative = quenching; active = well fitted curve in either direction with a large enough effect; inconclusive = small, poorly fitted or top-dose-only effect
#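 Human TRb ligand-binding domain at 0.6 uM with 20 nM Texas Red SRC2 peptide in Tris buffer containing 1 uM T3 and 5% DMSO, incubated with compound 5 h at ambient temperature. Total fluorescence (555/632 nm) calculated as parallel + 2 × perpendicular.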
# GoLoco inh red = qHTS Assay for Inhibitors of RGS12 GoLoco Motif Activity (Red Fluorophore). Guanine nucleotide-binding protein G(i) subunit alpha-1 (Homo sapiens), P63096. Gai1:RGS12 GoLoco peptide FP, rhodamine, 10 min. Potency, µM (doses to about 61.6 µM), for inactives: at the top dose activity, negative = inhibition, hits mostly inhibitors. 230,000 tested, 0.44% active; active = well fitted inhibition curve with a large enough effect, not every such curve was filed as active; inactive = no such curve, though single readings can be large or run the other way; also: nearly all actives have a fitted effect of over 30% in size
# TRb SRC2 PPI = qHTS for Inhibitors of the Interaction of Thyroid Hormone Receptor and Steroid Receptor Coregulator 2; AID 1469, 2008; Potency, µM (titrated, usually from 106 µM), without a hit: top-dose activity change, negative = inhibition, most hits filed as inhibitors; 280,000 tested, 0.065% active; TRbeta-SRC2 peptide binding, fluorescence polarization; receptor liganded with 1 µM T3;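 also: plate controls were bound peptide for no effect and peptide without receptor for full effect; nearly all actives have a fitted effect of over 50% in size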
# Target sequence (P10828 whole entry, looked up): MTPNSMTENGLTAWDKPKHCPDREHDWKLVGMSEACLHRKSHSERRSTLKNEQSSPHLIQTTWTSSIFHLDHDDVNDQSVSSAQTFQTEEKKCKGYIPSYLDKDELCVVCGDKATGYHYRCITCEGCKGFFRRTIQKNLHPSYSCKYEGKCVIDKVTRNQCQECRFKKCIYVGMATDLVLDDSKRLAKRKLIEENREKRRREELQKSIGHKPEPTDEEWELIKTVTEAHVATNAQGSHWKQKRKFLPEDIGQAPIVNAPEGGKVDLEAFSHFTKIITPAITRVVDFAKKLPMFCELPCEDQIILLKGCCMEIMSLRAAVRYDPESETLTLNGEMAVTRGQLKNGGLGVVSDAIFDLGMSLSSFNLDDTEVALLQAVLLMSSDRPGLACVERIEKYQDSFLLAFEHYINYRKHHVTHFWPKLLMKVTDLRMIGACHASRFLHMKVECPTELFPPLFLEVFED
#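 Assay buffer: 20 mM Tris-HCl, 100 mM NaCl, 10% glycerol, 1 mM EDTA, 0.01% NP-40, 1 mM DTT, 1 uM T3, 5% DMSO; TRb LBD 0.6 uM, Texas Red SRC2 20 nM; FP after 5 hr.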
# Tau fluor counter = Counterscreen qHTS for Inhibitors of Tau Fibril Formation, Fluorescence Polarization; tau K18 P301L (four-repeat tau fragment) Alexa594 fluorescence, heparin fibrillization; Potency, µM (series often up to 57.7 µM), without a hit: at the highest dose activity change, negative = decrease; 280,000 tested, 0.93% active; also: nearly all actives have a fitted effect of over 55% in size
#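 Human K18 P301L tau (15 uM unlabeled plus 0.24 uM Alexa 594-labeled, final) in 100 mM sodium acetate pH 7 was mixed with compound and 20 uM heparin and incubated 6 hr at 37 C.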
# The depositor's hits bear a star; ? = inconclusive; / = not tested or not shown; ! = not confirmed by another sample; [ ] = remark or other dose. The list is not random: actives were taken first. Their share in the collection is about 3.2%. Unless noted, calls follow the shape of the dose curve; as a rule, active = well fitted curve in the direction sought with a large enough effect; inconclusive = small, poorly fitted or top-dose-only effect, or another doubt; inactive = no such curve, though single readings can be large; an effect the other way counts as inactive or inconclusive. Unless noted, % is scaled to controls: 0 for no effect and ±100 for the full control effect; potency is read from the fitted curve at half-maximal effect.
SMILES,Tau FP inhib,Tau fibril ThT,TR SRC2 fluor cs,GoLoco inh red,TRb SRC2 PPI,Tau fluor counter
COc1cc(OC)nc(NC(=O)NS(=O)(=O)c2ncccc2C(F)(F)F)n1,/,/,-1.2%[201 µM],/,7.9%[201 µM],/
N#CC1=C(N)Oc2c(c(=O)oc3ccccc23)C1c1ccc([N+](=O)[O-])o1 (stereo unspecified),?,10µM*,3.8%,9.3%,0.1%,-27.5%
CN(C)C1C(=O)C(C(N)=O)=C(O)[C@@]2(O)C(=O)C3=C(O)c4c(O)cccc4[C@@](C)(O)C3[C@H](O)C12 (stereo partly specified),?,7.08µM*,?,-18.6%,-5.5%,?
CN(C)[C@@H]1C(=O)C(C(N)=O)=C(O)[C@]2(O)C(=O)C3=C(O)c4c(O)cccc4[C@@](C)(O)[C@H]3[C@H](O)[C@@H]12,/,/,-7.8%[53 µM],5.62µM*,-8.0%[53 µM],/
O=c1[nH]c(=S)[nH]c(O)c1N=Nc1ccc2c(c1)OCO2,8.4%,3.98µM*,-1.2%,73.8%,7.4%,-10.9%
COCCCNC(=O)c1c(NC(=O)c2ccccc2Cl)n(Cc2ccccc2)c2nc3ccccc3nc12,5.3%,4.2%,1.2%,-9.1%,0.9%,-11.4%
CN1c2ccc([N+](=O)[O-])cc2CC2(C(=O)NC(=O)N(c3ccccc3)C2=O)C1c1ccccc1 (stereo unspecified),2.9%,?,-0.9%,3.3%,-7.2%,-11.0%
O=c1[nH]c(O)c(N=Nc2cc(C(F)(F)F)ccc2Cl)c(=O)[nH]1,5.7%,-11.6%,-6.0%,1.8%,4.8%,1.6%
CCCCC(O)(Cn1cncn1)c1ccc(Cl)cc1Cl (stereo unspecified),/,/,-0.5%[201 µM],/,0.3%[201 µM],/
ClC1=C(Cl)C(Cl)=C(Cl)C1=C/C=C/c1ccccc1,?,11.2µM*,-19.2%,4.5%,8.3%,14.1µM*[quencher]
O=C/C(Cl)=C(/Cl)C(=O)O,/,/,1.3%[201 µM],/,-4.1%[201 µM],/
Nc1nc2c(ncn2[C@@H]2O[C@H](CO)[C@@H](O)[C@@H]2O)c(=[SH+])[nH]1.O=[N+]([O-])c1ccc(O)[c]([Hg])c1,/,/,/,0.112µM*,/,/
Cc1cccc(-n2c(O)c(/C=C3/C(c4ccccc4)=Nc4ccccc43)c(=O)[nH]c2=O)c1,1.2%,?,-1.1%,89.3%,-5.5%,-19.3%
COC(=O)c1ccccc1S(=O)(=O)NC(=O)N(C)c1nc(C)nc(OC)n1,/,/,-1.3%[201 µM],/,1.8%[201 µM],/
COc1cccc(-n2c(=S)[nH]c3ccccc3c2=O)c1,2.2%,-0.1%,-0.5%,4.1%,-2.8%,5.1%
Cc1cccc(N2C(=O)NC(=O)/C(=C/c3cc4c(cc3[N+](=O)[O-])OCO4)C2=O)c1,1.5%,?,0.6%,-0.3%,-1.3%,-6.3%
Cc1ccccc1-n1c(O)c(C=Nc2ccc(N(C)C)cc2)c(=O)[nH]c1=O,?,28.2µM*,12.8%,1.6%,-29.5%,?
O=C(O)c1c(Cl)ccc2cc(Cl)cnc12,/,/,-6.9%[201 µM],/,-2.1%[201 µM],/
CC(C)N1CC=C(c2c[nH]c3ccccc23)CC1,3.3%,0.1%,2.2%,6.8%,-12.1%,-2.2%
COCCNP(=O)(c1ccccc1)c1nc2ccccc2s1 (stereo unspecified),-9.6%,-13.6%,3.0%,-8.4%,3.2%,-16.2%
CCCCCCNC(=O)N[C@@H](Cc1ccc(O)cc1)C(=O)NCCC[C@H]1CN2C(=NC[C@H]2C)N1CC1CCC1,-3.9%,3.5%,-1.5%,-34.2%,-0.7%,2.7%
CCCOCC(=Nc1ccc(Cl)cc1C(F)(F)F)n1ccnc1,/,/,?,/,-10.9%[201 µM],/
Cc1c2ccncc2c(C)c2c1[nH]c1ccccc12,5.2%,11.2µM*,-2.9%,15.4%,4.0%,?
Cc1[nH]n(-c2ccccc2)c(=O)c1C(c1ccc([N+](=O)[O-])cc1)c1c(C)[nH]n(-c2ccccc2)c1=O,2.1%,-7.5%,0.355µM*[quencher],-8.1%,0.2%[53 µM],-8.9%
CN1C(=O)C(=Cc2sc(=O)n(-c3ccccc3)c2N2CCCCC2)C(=O)N(C)C1=O,-16.1%,25.1µM*,-7.5%,-152.0%,5.9%,-15.9%
SMILES,Tau FP inhib,Tau fibril ThT,TR SRC2 fluor cs,GoLoco inh red,TRb SRC2 PPI,Tau fluor counter
Cc1nc2ccccc2cc1C[N+]12CN3CN(CN(C3)C1)C2,/,/,/,3.7%[14.2 µM],/,/
Cc1ccc(-n2c(O)c(/C=C3/C(c4ccccc4)=Nc4ccccc43)c(=O)[nH]c2=O)cc1,?,12.6µM*,-9.2%,/,-0.1%,?
O=C(Cn1cc(C(=O)c2ccccc2)c2ccccc21)Nc1ccc(Br)cc1,-4.3%,-0.7%,3.0%,/,-1.9%,?
O=C1NC(=O)C(=Cc2cc3c(cc2[N+](=O)[O-])OCO3)C(=O)N1,28.2µM*,12.6µM*,-1.8%,-9.6%,3.3%,-18.0%
O=C1NC(=O)C(=CN2CCc3ccccc32)C(=O)N1,?,10µM*,-1.0%,71.5%,13.0%,-19.7%
O=c1[nH]c(O)c(N=Nc2ccc3c(c2)OCCO3)c(=O)[nH]1,11.0%,5.62µM*,-3.9%,12.4%,-0.7%,-7.8%
Cc1cc(C)cc(-n2c(O)c(C=Nc3ccc(N4CCOCC4)cc3)c(=O)[nH]c2=S)c1,6.4%,?,1.1%,16.4%,1.4%,-7.6%
O=CC(Br)P(=O)(N1CCOCC1)N1CCOCC1 (stereo unspecified),25.1µM*,10µM*,-1.2%,-7.6%,1.5%,?
O=c1[nH]c(=S)[nH]c(O)c1N=Nc1cccc(S(=O)(=O)N2CCOCC2)c1,-2.2%,?,-6.7%,4.8%,-0.9%,-5.0%
CC1=NN(c2ccccc2)C(=O)C1/C=C1/C(=O)NC(=O)N(c2cc(C)cc(C)c2)C1=O (stereo unspecified),-12.3%,11.2µM*,-1.7%,6.2%,3.4%,-26.5%
O=c1[nH]c(=S)n(-c2ccc(Br)cc2)c(O)c1C=Nc1ccc(N2CCOCC2)cc1,3.4%,25.1µM*,3.4%,-100.9%,-8.7%,-21.8%
CCOC(=O)C(Cl)Cc1cc(-n2nc(C)n(C(F)F)c2=O)c(F)cc1Cl (stereo unspecified),/,/,0.4%[201 µM],/,-6.2%[201 µM],/
Cc1ccccc1-n1c(O)c(/C=C2/C(c3ccccc3)=Nc3ccccc32)c(=O)[nH]c1=O,0.0%,4.4%,31.6µM*[quencher],109.8%,?,4.5%
Oc1cccc2nc3ccccc3nc12,-10.8%,15.8µM*,-5.8%,-3.0%,-11.5%,-21.2%
CO/C1=C\C(C)=C\[C@@H](C)[C@@H](O)[C@@H](C)C/C(C)=C/C=C/[C@H](OC)[C@@H]([C@@H](C)[C@@H](O)[C@H](C)[C@@]2(O)C[C@@H](O)[C@H](C)C(C(C)C)O2)OC1=O (stereo partly specified),/,/,?,/,-3.1%,/
O=S1(=O)N(CCN2CC=C(c3c[nH]c4cc(F)ccc34)CC2)c2cccc3c2N1CCC3,11.6%,?,?,14.6%,2.7%,8.91µM*[quencher]
O=c1[nH]c(=S)[nH]c(O)c1N=Nc1ccc2c(c1)OCCO2,-13.1%,2.24µM*,-6.2%,138.7%,-0.6%,-17.9%
